Inconclusive results are not listed. Calls of active or inactive are those of the source. The call rests on the fitted dose curve; in most records, active means well fitted curve in the direction sought with a large enough effect; inconclusive means small, poorly fitted or top-dose-only effect, or another doubt; inactive means no such curve, though single readings can be large; an effect the other way counts as inactive or inconclusive.
What was measured:
MKL-1 = test: qHTS assay to identify novel small-molecules to repurpose for Merkel cell carcinoma treatment (AID 1296009); conditions: MCC and control cell lines, CellTiter-Glo viability, 72 h; series mostly up to 46 µM; further: nearly all actives have a fitted effect of over 60% in size
Procedure, shortened: (§1)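 CellTiter-Glo luminescence after 72 hr compound exposure at 37 degree celsius gave cell viability. Libraries NPC and MIPE were run as 8- and 11-point dose responses; RLUs normalized to DMSO (negative) and no-cell (cytotoxicity) controls.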

MKL-2 = test: as above; conditions: MCC and control cell lines, CellTiter-Glo viability, 72 h; series mostly up to 46 µM
Procedure, shortened: as §1

UISO = test: as above; conditions: MCC and control cell lines, CellTiter-Glo viability, 72 h; series mostly up to 46 µM
Procedure, shortened: as §1

WaGa = test: as above; conditions: MCC and control cell lines, CellTiter-Glo viability, 72 h; series mostly up to 46 µM
Procedure, shortened: as §1

C33A = test: Primary qHTS to identify gynecologic anti-cancer compounds using libraries of approved drugs and bioactive compounds (AID 1345084); conditions: Gynecologic cancer cell panel viability, ATPlite luminescence, 48 h; series mostly up to 57.5 µM; further: nearly all actives have a fitted effect of over 55% in size
Procedure, shortened: (§2)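 Cells, 1,000 per well, were allowed to settle for 16 h at 37 C before compound addition. Five concentrations were tested for 48 h, and viability was read by ATPlite luminescence after 15 min at room temperature.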

CAOV3 = test: as above; conditions: Gynecologic cancer cell panel viability, ATPlite luminescence, 48 h; series mostly up to 57.5 µM
Procedure, shortened: as §2

CASKI = test: as above; conditions: Gynecologic cancer cell panel viability, ATPlite luminescence, 48 h; series mostly up to 57.5 µM
Procedure, shortened: as §2

Es-2 = test: as above; conditions: Gynecologic cancer cell panel viability, ATPlite luminescence, 48 h; series mostly up to 57.5 µM
Procedure, shortened: as §2

HeLa = test: as above; conditions: Gynecologic cancer cell panel viability, ATPlite luminescence, 48 h; series mostly up to 57.5 µM
Procedure, shortened: as §2

Measured: activity change, negative = cytotoxicity
On the % scale 0 is the no-effect control and ±100 the full control effect.

Cc1ccc(C(C)C)c(O)c1
inactive: all assays above

O=C1c2ccccc2C(=O)C1c1ccc(Br)cc1
inactive: all assays above

CN(C/C=C/C#CC(C)(C)C)Cc1cccc2ccccc12
inactive: all assays above

CCOC(=O)[C@H](CCc1ccccc1)N[C@@H](C)C(=O)N1Cc2cc(OC)c(OC)cc2C[C@H]1C(=O)O
inactive: all assays above

O=C(O)c1ccccc1C(=O)Nc1ccc(S(=O)(=O)Nc2nccs2)cc1
inactive: all assays above

CNc1c2c(nn1C)CCCC2
inactive: all assays above

CC(C)CCOC(=O)c1ccc(N(C)C)cc1
inactive: all assays above

O=C(Cn1ccnc1[N+](=O)[O-])NCc1ccccc1
inactive: all assays above

Cc1cccc(Nc2ccccc2C(=O)O)c1C
inactive: all assays above

O=C(O)c1ccc(OCCCOc2ccc(C(=O)O)cc2)cc1
inactive: all assays above

CCc1cccc(CC)c1NC(=O)CN(CC(=O)O)CC(=O)O
inactive: all assays above

C[N+]1(C)CCCC(OC(=O)C(O)(c2ccccc2)c2ccccc2)C1 (stereo not drawn)
inactive: all assays above

CN/C(=C\[N+](=O)[O-])NCCSCc1csc(CN(C)C)n1
inactive: all assays above

CN1C(C)(C)CCCC1(C)C
inactive: all assays above

COc1cc(C(=O)NCCCCCC(=O)O)cc(OC)c1OC
inactive: all assays above

O=c1[nH]cnc2nc[nH]c12
inactive: all assays above

O=C(O)CCC(=O)O
inactive: all assays above

O=C(O)CCCc1ccccc1
inactive: all assays above

Cc1cc(O)cc(C)c1Cl
inactive: all assays above

CN1C[C@@H]2C[C@H]1CN2c1cc2c(cc1F)c(=O)c(C(=O)O)cn2C1CC1
inactive: all assays above

Nc1ccncc1N
inactive: all assays above

CC1CCc2cc(F)cc3c(=O)c(C(=O)O)cn1c23 (stereo not drawn)
inactive: all assays above

O=C(NCN1CCOCC1)c1cnccn1
inactive: all assays above

O[C@@H]1CO[C@H]2[C@@H]1OC[C@@H]2O
inactive: all assays above

CC(C)(C)C(=O)OCOC(=O)[C@@H]1N2C(=O)[C@@H](NC(=O)[C@H](N)c3ccccc3)[C@H]2SC1(C)C
inactive: all assays above

CC(=O)OCC(=O)[C@@]1(O)CC[C@H]2[C@@H]3CCC4=CC(=O)C=C[C@]4(C)[C@@]3(F)[C@@H](O)C[C@@]21C
not listed: CAOV3
inactive: all other assays above

O=C1C(c2[nH]c3ccccc3c2O)=Nc2ccccc21
not listed: UISO
inactive: all other assays above

C[C@@H](c1ncncc1F)C(O)(Cn1cncn1)c1ccc(F)cc1F (stereo partly drawn)
inactive: all assays above

CCCCCCCC(=O)OCC(O)CO (stereo not drawn)
inactive: all assays above

CCC(C)(CN(C)C)OC(=O)c1ccccc1 (stereo not drawn)
not listed: CAOV3
inactive: all other assays above

CC(=O)NS(=O)(=O)c1ccc(N)cc1
inactive: all assays above

CC(=O)OC[C@H]1O[C@@](COC(C)=O)(O[C@H]2O[C@H](COC(C)=O)[C@@H](OC(C)=O)[C@H](OC(C)=O)[C@H]2OC(C)=O)[C@@H](OC(C)=O)[C@@H]1OC(C)=O
inactive: all assays above

Cc1[nH]c(C)c(Cl)c(=O)c1Cl
inactive: all assays above

CCCOC(=O)c1ccc(N)cc1
not listed: CASKI
inactive: all other assays above

Cc1c(Cn2ccnc2)c2ccccc2n1CCC(=O)O
not listed: CAOV3
inactive: all other assays above

CC1(c2ccccc2)OC(C(=O)O)=CC1=O (stereo not drawn)
inactive: all assays above

CC(=O)N[C@@H](CC(C)C)C(=O)O
inactive: all assays above

Cc1ccc2c(c1)c1c3n2CCNC3CCC1 (stereo not drawn)
inactive: all assays above

COCC(=O)Nc1c(I)c(C(=O)NCC(O)CO)c(I)c(C(=O)N(C)CC(O)CO)c1I (stereo not drawn)
not listed: Es-2
inactive: all other assays above

CCCCCCCC(=O)OCC(COC(=O)CCCCCCC)OC(=O)CCCCCCC
inactive: all assays above

C=CCSCC1Nc2cc(Cl)c(S(N)(=O)=O)cc2S(=O)(=O)N1 (stereo not drawn)
inactive: all assays above

COc1ccc(O)cc1
not listed: MKL-2
inactive: all other assays above

Nc1ncnc2c1ncn2[C@@H]1O[C@H](COP(=O)(O)O)[C@@H](O)[C@H]1O
inactive: all assays above

COC(=O)c1cccnc1
inactive: all assays above

CC1CC(OC(=O)c2ccccc2O)CC(C)(C)C1 (stereo not drawn)
not listed: MKL-2
inactive: all other assays above

CCS(=O)(=O)CCn1c([N+](=O)[O-])cnc1C
not listed: CASKI
inactive: all other assays above

Cc1ccccc1N=Nc1ccc(N=Nc2c(O)ccc3ccccc23)c(C)c1
not listed: UISO
inactive: all other assays above

CCCCCCCCCCOc1cc2c(=O)c(C(=O)OCC)c[nH]c2cc1OCC
inactive: MKL-1 -4.83% [at 4.84 µM] | MKL-2 10.7% [at 4.84 µM] | UISO 13.6% [at 4.84 µM] | WaGa -1.72% [at 4.84 µM] | C33A 1.85% [at 6.55 µM] | CAOV3 22.4% [at 6.55 µM] | CASKI 19.5% [at 6.55 µM] | Es-2 -0.35% [at 6.55 µM] | HeLa -1.47% [at 6.55 µM]

O=C(NCC(O)CO)c1c(I)c(C(=O)NCC(O)CO)c(I)c(N(CCO)C(=O)CO)c1I (stereo not drawn)
inactive: all assays above

O=C(Cn1ccnc1[N+](=O)[O-])NCCO
inactive: all assays above

CCCCCOC(=O)Nc1nc(=O)n([C@@H]2O[C@H](C)[C@@H](O)[C@H]2O)cc1F
inactive: all assays above

Cc1cc(NC(=O)C2=C(O)c3ccccc3S(=O)(=O)N2C)no1
inactive: all assays above
